# The list is not random: actives were taken first. Their share in the collection is about 3.5%.
# GPR151 ag – activates the human receptor GPR151; 650,000 tested, 1% active; PathHunter beta-arrestin GPR151 cells, luminescence; AID 1508602; activation, % at 11.2 µM; in the data active = activation above about 4.9%;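 note: 0% = median of compound wells and 100% = cells with positive control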
# TEAD-YAP block – TEAD-YAP interaction inhibition; HEK-TIYL cells, TEAD-Gal4/YAP UAS-luciferase luminescence; 640,000 tested, 1.4% active; inhibition, % at 9.12 µM; in the data active = inhibition above about 32%;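 note: 0% = median of test compound wells and 100% = reference inhibitor wells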
# MITF inh – inhibitors of human MITF; O75030; AlphaScreen MITF homodimerization, bead proximity signal; inhibition, % at 2.6 µM; 650,000 tested, 0.91% active; in the data active = inhibition above about 50%;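 note: 0% = vehicle wells with protein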
# FBW7 activator – human FBW7 E3 ligase activation, primary screen; Q969H0; AlphaScreen FBW7–phospho-cyclin E peptide binding, activator screen; normalized activity (activation), % at 26.1 µM; 650,000 tested, 0.13% active; AID 1259310; in the data active = normalized activity above about 1.9%;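 note: purified mutant Fbw7 with reduced substrate affinity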
# * marks the source's active call; other numbers are inactive results.
SMILES,GPR151 ag,TEAD-YAP block,MITF inh,FBW7 activator
Cc1ccc(Oc2nc3ccccn3c(=O)c2/C=C(\C#N)C(=O)N2CCOCC2)c(C)c1,0,34*,4,0
COc1ccc(F)c(CN2CCC(n3nccc3NC(=O)C3CCCC3)CC2)c1,0,2,-3,0
COc1cc(Nc2ccc(N3CCC(C(N)=O)CC3)nn2)cc(OC)c1OC,0,-2,11,1
COc1ccc(C(=O)Nc2nc(-c3ccc(C(C)C)cc3)cs2)cc1,0,-2,7,0
CCCC1NC(=S)N(C2CCCCC2)C1=O (stereo not given),1,-7,-9,0
c1ccc2oc(-c3ccc(OC4CCNCC4)cc3)cc2c1,2,68*,-4,0
CCOC(=O)C1=C(C)NC(=O)NC1c1ccc(-c2ccc(Cl)c(Cl)c2)o1 (stereo not given),0,-22,-2,0
O=C1NC(=S)N(c2ccccc2)C(=O)/C1=C\c1ccoc1,1,3,71*,0
O=C(O)c1ccc2nc(N3CCCCC3)sc2c1,-6,-19,0,0
CCN(CC)c1ccc2cc(/C(N)=N/NC(C)=O)c(=O)oc2c1,-1,41*,-6,0
Cc1ncc(CO)c(/C=N/NC(=O)c2ccccc2F)c1O,0,-33,32,-2
CC(Nc1c(-c2ccccc2)c(=O)c1=O)c1ccccc1 (stereo not given),-2,40*,0,0
COc1ccc(CCNc2ncnc3sccc23)cc1OC,3,56*,19,1
c1cncc(Nc2nc(NCc3nc4ccccc4[nH]3)c3ncn(C4CCCCC4)c3n2)c1,-1,70*,2,0
CC(C)C(OC(=O)c1ccco1)C(=O)NCCc1ccccc1 (stereo not given),0,-1,-5,0
Cn1ncc2c(Nc3cccc(C(F)(F)F)c3)ncnc21,2,-12,-4,0
CCOC(=O)CN(c1cccc(C)c1)C1SC(=O)N(Cc2cccc(C(=O)O)c2)C1=O (stereo not given),0,-5,1,1
CC(=O)c1cccc(-c2nc(NC3CCN(Cc4ccccc4)CC3)c3ncn(C(C)C)c3n2)c1,1,73*,-3,0
COc1ccc2c(c1)C(C)CC(C)(C)N2C(=O)CSc1ncccn1 (stereo not given),1,-2,2,0
CCS(=O)(=O)C1=NN2C(=N)/C(=C\c3ccc(Br)o3)C(=O)N=C2S1,0,0,78*,-1
CCCCn1c(CNC(=O)c2cccc(C)c2)nnc1SC(C)C(=O)Nc1sc(C(=O)OCC)c(C)c1C(=O)OCC (stereo not given),0,4,-3,0
COc1ccc(CNc2ccc3ncc(-c4ccncc4)n3n2)cc1,0,66*,-1,0
CCCCOc1ccc(S(=O)(=O)N(CC)CC)c2ccccc12,2,-46,-9,0
O=C(COc1coc(CN2CCN(c3ccc(F)cc3)CC2)cc1=O)N1CCCCC1,1,-6,2,0
NS(=O)(=O)c1ccc(CNc2ccc3ncc(-c4ccccc4F)n3n2)cc1,0,34*,17,0
SMILES,GPR151 ag,TEAD-YAP block,MITF inh,FBW7 activator
O=C(CSc1cccc[n+]1[O-])Nc1cccc2ccccc12,0,16,7,0
CN1CCN(c2ncn(-c3ccc(Nc4nccc(-c5cc(F)cc(N6CCOCC6)c5)n4)cc3)n2)CC1,-1,56*,-16,0
COC(=O)C1=CN(Cc2ccc(F)cc2)C=C(C(=O)OC)C1c1ccccc1OC(C)C,-3,8,-12,5.0*
COc1cccc(-c2nnc(-c3ccc(N)cc3)o2)c1,-1,41*,-4,0
COc1cc(SC)ccc1C(=O)Nc1nccs1,-1,46*,15,0
Cc1ccc(-c2cc(C(=O)NN)[nH]n2)c(C)c1,-2,43*,3,0
CCOC(=O)N1CCc2c(sc3ncn(CC(=O)c4ccccc4)c(=O)c23)C1,0,49*,4,1
CCCNC(=O)Cn1cnc2sc(C(=O)NCCC3=CCCCC3)c(C)c2c1=O,0,-12,-1,0
Oc1ccc(-c2cnn3c(NCc4cccs4)ccnc23)cc1,-1,82*,-29,0
COC(=O)c1sc(SC)nc1Nc1ccnc(Nc2cc(OC)ccc2OC)c1,5,48*,9,0
Cc1ccc(NC(=S)N2CCN(c3ccccn3)CC2)c(C)c1,1,-3,13,0
Cc1cccc(NC(=O)CSc2nc(C)cc(C)c2C#N)n1,0,81*,-14,0
Cc1ccc(-c2nc(CSCC(=O)N3CCN(c4ccccn4)CC3)c(C)o2)cc1,1,40*,-10,0
Cc1ccccc1OCC(=O)N/N=C/c1ccc(F)cc1,1,-2,12,0
COc1ccc(-c2nnc(Nc3nc4ccc(F)cc4s3)o2)cc1,0,4,-26,0
COc1cccc(CSc2nc3ccncc3[nH]2)c1,-1,69*,-3,0
